Compound activity (PubChem BioAssay)
CYP2C9 inh: inhibitors of human CYP2C9 | inhibition, % at 5 µM | P11712 | CYP2C9 Supersomes, luciferin-H conversion, luminescence | 20% of 96,000 active | AID 777;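 active = blocking of liver enzyme CYP2C9 beyond about 50% at 5 µM, limit read from the data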
Target sequence (P11712 whole entry, looked up): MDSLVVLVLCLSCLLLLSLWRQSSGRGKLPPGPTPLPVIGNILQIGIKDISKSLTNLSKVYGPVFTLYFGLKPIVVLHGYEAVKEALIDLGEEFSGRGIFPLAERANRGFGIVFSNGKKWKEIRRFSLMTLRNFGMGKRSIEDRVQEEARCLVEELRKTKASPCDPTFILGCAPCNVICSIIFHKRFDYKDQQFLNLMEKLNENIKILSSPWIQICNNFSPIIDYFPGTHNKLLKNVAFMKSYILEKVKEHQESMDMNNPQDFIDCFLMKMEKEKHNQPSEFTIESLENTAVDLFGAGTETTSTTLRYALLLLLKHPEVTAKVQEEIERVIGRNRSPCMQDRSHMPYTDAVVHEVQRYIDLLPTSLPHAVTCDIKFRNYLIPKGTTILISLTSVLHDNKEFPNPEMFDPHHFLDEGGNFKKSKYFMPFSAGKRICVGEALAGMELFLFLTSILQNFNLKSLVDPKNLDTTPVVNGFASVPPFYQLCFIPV
CYP2C19 inhib: inhibitors of human CYP2C19; P33261; CYP2C19 Supersomes, luciferin-H EGE luminescence, 30 min; inhibition, % at 5 µM; 21% of 96,000 active; AID 778;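 active = CYP2C19 inhibition above a set limit at 5 µM in the primary screen, cut at about 50% in these data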
CD11b adhes enh: enhancers of human CD11b/CD18 binding to fibrinogen; P05107+P11215; K562 CD11b/CD18 adhesion to fibrinogen, ATPlite luminescence; activation, % at 10 µM; 0.07% of 93,000 active; AID 1499;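 active = 10 µM primary screen giving 50% or more activity, confirmed by 40% or more on retest at that dose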
Mac1 fbg inh: inhibitors of human CD11b/CD18 binding to fibrinogen; P05107+P11215; K562 CD11b/CD18 adhesion to fibrinogen, ATPlite luminescence; Mn2+ added to activate the integrin; inhibition, % at 10 µM; 0.54% of 93,000 active; AID 1497;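 active = primary inhibition of 50% or more at 10 µM, then 40% or more on retest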
CYP2C19 activ: cytochrome P450 2C19 (human) activation; P33261; recombinant CYP2C19, luciferin-H EGE luminescence; stronger effect = higher value; 0 = fully inhibited enzyme, 1 = untreated enzyme; activation factor at 5 µM; 96,000 tested, under 10 active; AID 1025;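 active = activation factor of at least 2 at 5 µM in the primary screen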
CYP2C9 act: increases human cytochrome P450 2C9 activity | P11712 | activation factor at 5 µM | 1.4% of 96,000 active | recombinant CYP2C9, luciferin-H conversion, luminescence; stronger effect = higher value; factor 1 = untreated enzyme, 0 = blocked;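 active = activation factor of 2 or more for CYP2C9 at a 5 µM dose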
Large screens that a line does not name were inactive. Compounds with a hit are over-represented: about 28% of the library has one in this group of screens.

CSCCC(NC(=O)c1ccco1)C(=O)OCC(=O)Nc1sccc1C#N (configuration not stated)	CYP2C9 inh 78.1, CYP2C19 inhib 55.3
Cc1cccc(-c2nc3ccccc3c3nncn23)c1	CYP2C19 inhib 53.9
Cc1ccc(C(=O)NC2CCCCC2)cc1	none (no result: CD11b adhes enh, Mac1 fbg inh)
COc1ccc(COc2ccsc2C(=O)Nc2ccc(Cl)c(Cl)c2)cc1	CYP2C9 inh 55 (no result: CD11b adhes enh, Mac1 fbg inh)
COc1ccc2c(C)c(C(=O)NCC(C)O)oc2c1OC (configuration not stated)	none (no result: CD11b adhes enh, Mac1 fbg inh)
O=C(CSc1nnc(-c2cccs2)n1Cc1ccco1)Nc1ccc2c(c1)OCO2	CYP2C9 inh 63.3
CCOC(=O)c1nnn(-c2nonc2N)c1COc1ccccc1	CYP2C9 inh 88
COc1ccc(C2C(C(=O)c3sc(C)nc3C)=C(O)C(=O)N2CCCn2ccnc2)cc1OC (configuration not stated)	none
CC(C)c1ccc2c(c1)C(=O)NC(C)(C)C2	none
CC(C)(C)n1nnnc1CN(Cc1cccnc1)Cc1ccccc1Cl	CYP2C19 inhib 88.1
O=C(Nc1cccc(-c2nnc(-c3ccco3)o2)c1)C(c1ccccc1)c1ccccc1	CYP2C9 inh 97.8, CYP2C19 inhib 83.4
O=C(Cn1c(-c2cncs2)nc2ccccc21)NCc1ccccc1	CYP2C19 inhib 80
COc1ccc(N(C(=O)Cn2nnc3ccccc32)C(C(=O)NCc2ccco2)c2cccnc2)cc1 (configuration not stated)	CYP2C19 inhib 78.0
COC(=O)C(c1cc(OC)c(O)c(OC)c1)(N1CCNC(C)C1)C(F)(F)F (configuration not stated)	none
Cc1cccc(C)c1NC(=O)C1C2C=CC(C2)C1C(=O)NCc1ccccn1 (configuration not stated)	none
O=C(C1CCC(=O)N1C1CCCCC1)N1CCN(c2ccc(F)cc2)CC1 (configuration not stated)	none
Cc1cc(NC(=O)CN2CCN(c3ccc(O)cc3)CC2)no1	none (no result: CD11b adhes enh, Mac1 fbg inh)
COc1ccc(NC(=O)CNc2cccc(C#N)c2)cc1Cl	none
COc1cccc(-n2c(SCC(=O)NC(C)(C)C)nnc2-c2ccoc2C)c1	CYP2C19 inhib 72.9
CC(CN1CCCC(C(N)=O)C1)c1ccccc1 (configuration not stated)	none
c1coc(C2Nc3cccc4cccc(c34)N2)c1	CYP2C9 inh 54, CYP2C19 inhib 59
CC(C)CN(C(=O)COC(=O)c1cc2c(s1)CCC2)C1CCS(=O)(=O)C1 (configuration not stated)	none
O=C(Nc1ccc2c(c1)CCC2)C1CCN(c2c3c(nc4ncnn24)CCC3)CC1	none
O=C1c2ccccc2C(O)(c2ncc[nH]2)N1C1CCCCC1 (configuration not stated)	none
CCCOc1ccc(N2C(=O)CC(N3CCN(c4ccccc4F)CC3)C2=O)cc1 (configuration not stated)	none
CCCCCCCCSc1nnc(CSc2nc3nc(C)cc(C)n3n2)o1	none
COc1ccc(-c2nc(CS(=O)CC(=O)NCCCN3CC(C)CC(C)C3)c(C)o2)cc1OC (configuration not stated)	none (no result: CD11b adhes enh, Mac1 fbg inh)
COC(=O)c1c(C(=O)OC)n(CCCN)c2ccc(C)cc12	none
CCCCCCC1CCC(c2nc(-c3ccncc3)no2)CC1 (configuration not stated)	CYP2C9 inh 62.6, CYP2C19 inhib 88.8
Cc1ccc(NC(=O)Cn2nc(C(F)(F)F)c3c2CCC3)cc1	CYP2C19 inhib 50.3
COc1ccc(C)cc1NC(=O)C(=O)NNC(=O)c1ccco1	none
O=C(COc1ccc(Cl)cc1)Nc1ccc(N2CCN(C(=O)c3ccco3)CC2)cc1	CYP2C19 inhib 50.9 (no result: CD11b adhes enh, Mac1 fbg inh)
CC(=O)Nc1ccc(OC(F)(F)C(F)C(F)(F)F)c(NC(C)=O)c1 (configuration not stated)	none
O=C(c1cccs1)N1CCOCC1	none
CCOc1ccc(N2C(=O)CC(NCCc3ccncc3)C2=O)cc1 (configuration not stated)	CYP2C19 inhib 52.0
Cc1ccc2c(CN3CCC(C)CC3)cc(=O)oc2c1	CYP2C9 inh 67, CYP2C19 inhib 100
COc1ccc(N(C(=O)C(C)C)S(=O)(=O)c2ccc3c(c2)n(C)c(=O)n3C)cc1	CYP2C9 inh 65.1
